Experimental data taken from PubChem BioAssay (NCI).
Compounds without any hit were thinned out: in the full panel of roughly 79,000, 15% have a hit. Unmarked numbers belong to inactive results. Activity calls are given as the source filed them. Rule as the data show it: active = growth inhibition above about 70%; inactive = the rest.

Legend:
[1] = NCI Yeast Anticancer Drug Screen. Data for the rad50 strain (AID 155);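 also: 0% = growth of vehicle-only cultures of the same strain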; conditions: S. cerevisiae rad50 strain growth inhibition, active compounds read high
Outline: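 Cells are treated with compound, grown, and their growth is then scored against vehicle-only cultures of the same repair-deficient yeast strain.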

[2] = NCI Yeast Anticancer Drug Screen. Data for the mec2-1 strain (AID 157); conditions: S. cerevisiae mec2-1 strain, active compounds read high
Outline: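 Compounds were applied to mec2-1 yeast cells. Their growth was then compared with that of vehicle-treated cultures to give growth inhibition.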

[3] = NCI Yeast Anticancer Drug Screen. Data for the sgs1 mgt1 strain (AID 161);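 also: 0% = growth of cultures given vehicle only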; conditions: S. cerevisiae sgs1 mgt1 strain, active compounds read high
Outline: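 Compounds are added to genetically altered yeast, and growth is compared with cultures given vehicle alone to give percent inhibition.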

[4] = NCI Yeast Anticancer Drug Screen. Data for the cln2 rad14 strain (AID 165);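 also: 0% = growth equal to vehicle treated cultures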; conditions: S. cerevisiae cln2 rad14 strain, active compounds read high
Outline: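 Strain: cln2 rad14 yeast, altered in cell cycle control and DNA damage repair. Read-out: growth inhibition vs vehicle.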

[5] = NCI Yeast Anticancer Drug Screen. Data for the bub3 strain (AID 167); conditions: S. cerevisiae bub3 mutant strain, active compounds read high
Outline: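 Part of a panel of yeast mutants defective in DNA damage repair or cell cycle regulation. Each strain is grown with compound, and inhibition is calculated relative to solvent-treated cultures.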

[6] = NCI Yeast Anticancer Drug Screen. Data for the mlh1 rad18 strain (AID 175); conditions: S. cerevisiae mlh1 rad18 strain growth inhibition, active compounds read high
Outline: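 A repair-deficient yeast strain is exposed to test compound, and growth is scored relative to vehicle-treated controls.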

[7] = at 5.0 µM (retest, dose inferred, filed as 0.5)
[8] = at 50.0 µM (retest, dose inferred, filed as 5.0)

Structure (SMILES) | growth inhibition [1, 7] | growth inhibition [1, 8] | growth inhibition ([1]; at 50.0 µM) | growth inhibition [2, 7] | growth inhibition [2, 8] | growth inhibition ([2]; at 50.0 µM) | growth inhibition [3, 7] | growth inhibition [3, 8] | growth inhibition ([3]; at 50.0 µM) | growth inhibition [4, 7] | growth inhibition [4, 8] | growth inhibition ([4]; at 50.0 µM) | growth inhibition [5, 7] | growth inhibition [5, 8] | growth inhibition ([5]; at 50.0 µM) | growth inhibition [6, 7] | growth inhibition [6, 8] | growth inhibition ([6]; at 50.0 µM)
COC(=O)C1C(=O)CC(c2ccccc2)C1c1ccccc1 (configuration not stated) | 2% | -4% | 6.5% | 1% | -3% | -6.25% | -1% | -4% | -7.85% | 0% | -5% | 15.8% | 7% | 10% | 1.2% | 0% | -3% | -0.75%
COc1cccc(C2c3cc4c(cc3OC(O)C2C)OCO4)c1O (configuration not stated) | -10% | 8% | 13.6% | -5% | 23% | 11.5% | 1% | 24% | -6.55% | 7% | 4% | 12.6% | -4% | 27% | 34.1% | -7% | 30% | 58%
NC(=Nc1ccccc1)SCc1ccc([N+](=O)[O-])cc1 | 47% | 67% | 30.2% | 51% | 78% (active) | 43% | 13% | 71% (active) | 57.2% | 52% | 76% (active) | 16.8% | 29% | 76% (active) | 70.5% (active) | 43% | 70% (active) | 19.4%
C=CC(=O)c1ccc2c(c1)OCCOCCOCCOCCOCCO2 | -18% | 64% | 77.8% (active) | 4% | 50% | 54.5% | -13% | 40% | 62.8% | 20% | 42% | 4.4% | -4% | 78% (active) | 78% (active) | 0% | 86% (active) | 59.4%
CCCCCCCCCCCCCC/C(=C/OCC[N+](C)(C)C)OC(C)=O (tested in a mixture with another compound) | 99% (active) | 99% (active) | 99.7% (active) | 99% (active) | 100% (active) | 99.8% (active) | 94% (active) | 100% (active) | 99.8% (active) | 99% (active) | 99% (active) | 99.3% (active) | 99% (active) | 99% (active) | 99.7% (active) | 98% (active) | 100% (active) | 99.7% (active)
CCC[N+]1=C(/C=C/c2ccc3cccnc3c2O)C(C)(C)c2ccccc21 | 0% | 98% (active) | 98.8% (active) | 0% | 98% (active) | 99% (active) | 10% | 98% (active) | 54% | -15% | 98% (active) | 98.9% (active) | 4% | 98% (active) | 98.8% (active) | 25% | 98% (active) | 97.8% (active)
O=C(Nc1ccc(C(=O)Nc2ccc3c(O)cc(S(=O)(=O)O)cc3c2)cc1)c1ccccc1 | 0% | -2% | 25.8% | 2% | 34% | -5.7% | 2% | 21% | 25.8% | 1% | -13% | 1.4% | 0% | -6% | 1.15% | 19% | 6% | 47%
c1ccc(N2CCN(c3ccccc3)C2Cc2c[nH]c3ccccc23)cc1 | 30% | 98% (active) | 99.2% (active) | 19% | 99% (active) | 98.4% (active) | 25% | 98% (active) | 99.4% (active) | 17% | 99% (active) | 92.5% (active) | 61% | 98% (active) | 99.2% (active) | 61% | 99% (active) | 98.9% (active)
O=C1C=C/C(=C(/c2ccc(O)c(O)c2)c2ccccc2S(=O)(=O)O)C=C1O | 1% | 0% | 11.8% | 2% | -25% | -0.5% | -2% | 2% | 5.3% | 5% | -2% | 15.9% | -40% | -3% | -1.5% | 2% | 4% | 1.75%
CC12CCC(C(Br)(Br)C1=O)C2(C)C (configuration not stated) | 29% | 60% | 40.6% | 17% | 46% | 59.4% | 26% | 56% | 72.1% (active) | 22% | 41% | 30.5% | 18% | 74% (active) | 86.8% (active) | 16% | 68% | 88.7% (active)
CC(=O)N(C(C)=O)C1=C2c3ccccc3N(S(=O)(=O)c3ccccc3)C2n2c(=O)n(-c3ccccc3)c(=O)n2C1 (configuration not stated) | 11% | 64% | 69.9% | -5% | 46% | 46.8% | -1% | 66% | 75.7% (active) | -26% | 61% | 63.7% | 0% | 56% | 58.6% | -10% | 35% | 55.7%
O=C(O)c1c(Cl)c(Cl)c(Cl)c(Cl)c1-c1c2ccc(=O)cc-2oc2cc(O)ccc12 | 54% | 97% (active) | 86.7% (active) | 45% | 99% (active) | 92% (active) | 61% | 99% (active) | 90.5% (active) | 57% | 98% (active) | 91.2% (active) | 57% | 99% (active) | 90.1% (active) | 67% | 98% (active) | 86.2% (active)
NC1CCCCC1N.O=S(=O)([O-])CCCN1CCOCC1.O=S(=O)([O-])CCCN1CCOCC1.[Pt+4] | -12% | 89% (active) | 99% (active) | -6% | 73% (active) | 98.9% (active) | 0% | 87% (active) | 99% (active) | -14% | 58% | 99% (active) | 10% | 92% (active) | 98.6% (active) | 20% | 98% (active) | 99.2% (active)
CC(C)(C)CC(C)(C)c1ccc(Oc2ccc([N+](=O)[O-])cc2S(=O)(=O)O)cc1 | -2% | 21% | 14.8% | -6% | -1% | 0.05% | -1% | 32% | 64.5% | 4% | -4% | -23.4% | -2% | -13% | 5.45% | 5% | 26% | 24.7%
CCCCCCCCCc1cc(=O)[nH]c(=S)[nH]1 | 17% | 74% (active) | 85.1% (active) | 6% | 72% (active) | 77.7% (active) | 25% | 65% | 79.3% (active) | -13% | 58% | 50.5% | 8% | 77% (active) | 85.9% (active) | 20% | 84% (active) | 86.8% (active)
O=C(CCCN1CCC(C(O)c2ccc(F)cc2)CC1)c1ccc(F)cc1 (configuration not stated) | 37% | 86% (active) | 71.5% (active) | 33% | 78% (active) | 69.5% | 47% | 95% (active) | 79.8% (active) | 47% | 87% (active) | 68% | 53% | 97% (active) | 75.8% (active) | 62% | 89% (active) | 68.5%
O=Cc1c(O)ccc2ccccc12.[Cu+2] | -27% | 95% (active) | 99.3% (active) | -2% | 47% | 99.2% (active) | -7% | 97% (active) | 99.2% (active) | -19% | 42% | 99% (active) | -54% | 94% (active) | 98.8% (active) | -14% | 97% (active) | 99.2% (active)
O=P(O)(O)Oc1c(O)c2ccccc2c2ccccc12 | 14% | 73% (active) | 91.4% (active) | 22% | 95% (active) | 94.8% (active) | 17% | 85% (active) | 97.5% (active) | 5% | 97% (active) | 97% (active) | 25% | 92% (active) | 99.6% (active) | 17% | 94% (active) | 99.3% (active)
CCOC(=O)C(N=Nc1ccc(Br)c(C)c1)C(C)=O (configuration not stated) | -4% | 81% (active) | 92.2% (active) | -7% | 27% | 84.1% (active) | 1% | 92% (active) | 98% (active) | 11% | 50% | 76.8% (active) | -6% | 64% | 88% (active) | 4% | 88% (active) | 97.5% (active)
